Screens (PubChem)
CYP2C9 inh – human CYP2C9 inhibition. inhibition, % at 5 µM. CYP2C9 Supersomes, luciferin-H conversion, luminescence. hit rate 20% among 96,000. P11712;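 active = blocking of liver enzyme CYP2C9 beyond about 50% at 5 µM, limit read from the data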
Target sequence (P11712 whole entry, looked up): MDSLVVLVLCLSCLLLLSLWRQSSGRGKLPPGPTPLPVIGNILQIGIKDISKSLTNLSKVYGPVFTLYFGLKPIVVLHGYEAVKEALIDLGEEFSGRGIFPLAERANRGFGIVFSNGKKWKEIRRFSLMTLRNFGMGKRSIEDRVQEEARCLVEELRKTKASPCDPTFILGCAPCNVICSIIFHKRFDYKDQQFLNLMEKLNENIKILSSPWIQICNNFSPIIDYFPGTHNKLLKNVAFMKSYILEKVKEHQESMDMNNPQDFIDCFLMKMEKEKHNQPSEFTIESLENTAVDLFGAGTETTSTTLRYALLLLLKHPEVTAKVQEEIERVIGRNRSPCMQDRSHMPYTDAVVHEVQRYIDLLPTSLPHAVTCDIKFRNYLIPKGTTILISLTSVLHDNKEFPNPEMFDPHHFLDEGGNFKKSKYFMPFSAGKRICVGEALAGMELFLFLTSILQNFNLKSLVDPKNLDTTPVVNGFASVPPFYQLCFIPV
Measles CPE – protection of cells from measles virus | protection (pct of control), % at 4 µM | Measles virus-infected cells, CPE protection, absorbance | AID 841 | hit rate 1.5% among 140,000; in the data active = protection mostly above about 24%, no sharp cut-off; inactive = mostly below about 26%
CYP2C19 activ – activators of human cytochrome P450 2C19; P33261; recombinant CYP2C19, luciferin-H EGE luminescence; active compounds read high; 0 = fully inhibited enzyme, 1 = untreated enzyme; activation factor at 5 µM; 96,000 tested, under 10 active; AID 1025;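 active = activation factor of at least 2 at 5 µM in the primary screen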;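 also: 0 = wells with 2.5 mM tranylcypromine and 1 = vehicle-only wells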
CYP2C9 act – activators of human CYP2C9. P11712. hit rate 1.4% among 96,000. recombinant CYP2C9, luciferin-H conversion, luminescence; active compounds read high; factor 1 = untreated enzyme, 0 = blocked. activation factor at 5 µM;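 active = activation factor of 2 or more for CYP2C9 at a 5 µM dose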;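 also: 0 = sulfaphenazole-blocked wells and 1 = vehicle-only wells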
CYP2C19 inh – inhibitors of human CYP2C19; CYP2C19 Supersomes, luciferin-H EGE luminescence, 30 min; inhibition, % at 5 µM; hit rate 21% among 96,000; AID 778;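 active = CYP2C19 inhibition above a set limit at 5 µM in the primary screen, cut at about 50% in these data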;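 also: plate controls were negative control wells for no effect and 2.5 mM tranylcypromine positive control for full effect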
The depositor's hits bear a star; x = not tested or not shown. Shown are actives, neighbours in structure and some others; about 22% of the full set was active somewhere.

SMILES	CYP2C9 inh	Measles CPE	CYP2C19 activ	CYP2C9 act	CYP2C19 inh
CN(CCNC(=O)c1cccc(N2CCCC2=O)c1)Cc1ccccc1	20	8	0.8	0.8	18
CCN(CC)c1ccc(C(=O)NC(=S)N2CCN(Cc3ccc4c(c3)OCO4)CC2)cc1	x	8	x	x	x
COCCNC(=O)CSc1nc2ccccc2c(=O)n1-c1cccc(OC)c1	65*	2	0.2	0.3	82*
CCOC(=O)C(CSCC(=O)c1ccc(Cl)cc1Cl)NC(=O)OC(C)(C)C (centres undefined)	88*	13	0	0.1	97*
COCc1[nH]nc2c1C(c1ccccc1F)C(C#N)=C(N)O2 (centres undefined)	-5	15	0.9	1	13
CN(CC(=O)OCC(=O)c1c(N)n(C)c(=O)n(C)c1=O)S(=O)(=O)c1ccc(Cl)cc1	x	10	x	x	x
CCNc1nc(CC)nc2c1oc1ccccc12	x	5	x	x	x
CCCCCCOC1(c2ccccc2)OC(=O)c2ccccc21 (centres undefined)	62*	10	0.4	0.4	56*
O=C(Cc1ccc(F)cc1)Nc1ccc(F)c([N+](=O)[O-])c1	28	72*	0.4	0.7	56*
CC1=CCC(C(=O)O)(C(=O)N/N=C/c2cccs2)C(c2ccc(F)cc2)C1 (centres undefined)	67*	2	0.9	0.3	8
CC(Nc1cc(=O)n(C)c(=O)n1C)c1ccccc1 (centres undefined)	x	9	x	x	x
Nc1nnc(SCc2ccccc2F)n1-c1ccccc1	-7	1	0.2	1.1	75*
Cc1ccccc1Cn1nc(C)c(NC(=O)c2noc3c2CC(C(C)(C)C)CC3)c1C (centres undefined)	48	10	0.7	0.5	28
COc1cccc(C(=O)O/N=C(\N)c2ccncc2)c1	70*	4	0.2	0.3	82*
CCCC1=C(C(=O)OCC)C(/C=C/c2ccccc2)n2ncnc2N1 (centres undefined)	52*	6	0.1	0.5	91*
O=S(=O)(NC1CC2CCC1C2)c1ccc(Br)s1 (centres undefined)	84*	20	0.4	0.2	64*
COCCNC(=O)CSc1nc2cc(OC)c(OC)cc2c(=O)n1CCC1=CCCCC1	x	13	x	x	x
CCn1c(SCC(=O)N2CCCCC2)nc2c(c1=O)SC(C)C2 (centres undefined)	69*	10	0.7	0.3	25
O=C(c1oc(=O)c2ccccc2c1-c1ccccc1)N1CCN(C2CCCCC2)CC1	70*	33	0	0.3	99*
Cc1cccc(-n2nnc(C(=O)N3CCc4ccccc4C3)c2N)c1	-223	11	0.9	3.2*	12
C/C=C(\C)CN1CCN(c2ccc(C)cc2)CC1	-1	20	0.1	1	86*
CCOc1ccc(S(=O)(=O)N2CCN(C(=O)c3cc4c(s3)CCCC4)CC2)cc1	x	24	x	x	x
COc1ccc(C)cc1NC(=O)CN1CCN(c2ccc(F)cc2)CC1	12	4	0.2	0.9	78*
Cc1ccc(C(=O)C2C(=O)c3ccccc3C2=O)cc1	77*	29	0.9	0.2	13
CCOC(=O)c1cc2sccc2n1CC(=O)Nc1ccc(OC)cc1OC	68*	13	0	0.3	99*
SMILES	CYP2C9 inh	Measles CPE	CYP2C19 activ	CYP2C9 act	CYP2C19 inh
COc1c(Cl)cnn(-c2ccccc2)c1=O	x	10	x	x	x
O=C(CSc1nnnn1C1CCCC1)NCc1ccccc1	16	1	0.5	0.8	48
CC(NC(=O)CSC1=NCCS1)c1ccccc1 (centres undefined)	x	9	x	x	x
O=C(NCC1(c2ccccc2)CCCC1)c1ccc(Br)o1	x	9	x	x	x
CC1(C)Oc2ccc(C(=O)NC3CCCC3)cc2N(CC(=O)NC2CCCCC2)C1=O	82*	31	0.7	0.2	34
CC(=O)Nc1ccc(S(=O)(=O)NCc2ccc(C(=O)NCc3ccc(Cl)cc3)cc2)cc1	38	13	1.1	0.6	-8
ClC(Cl)(c1nnnn1-c1ccccc1)c1nnnn1-c1ccccc1	x	7	x	x	x
O=C(CSc1nn(-c2ccccc2)c(=S)s1)Nn1cnnc1	98*	9	0.4	0	64*
CCC(C)(C)n1nnnc1C(c1cc2cc(OC)c(OC)cc2[nH]c1=O)N1CCc2ccccc21 (centres undefined)	77*	4	0.5	0.2	46
Cc1cccc(N2CCN(C(=O)c3ccc(N4CCCC4=O)cc3)CC2)c1C	70*	2	0.5	0.3	52*
COCCn1c(SCc2nc3ccccc3c(=O)[nH]2)nnc1-c1ccncc1	38	15	0.5	0.6	52*
CCC(=O)N1CCc2cc(S(=O)(=O)NC(Cc3ccccc3)C(=O)Nc3nccs3)ccc21 (centres undefined)	x	9	x	x	x
O=S(=O)(c1ccc(NCCc2c[nH]c3ccccc23)nc1)N1CCOCC1	28	6	0.5	0.7	51*
Nc1c(S(=O)(=O)c2cccs2)c2nc3ccccc3nc2n1CC1CCCO1 (centres undefined)	4	5	1.2	1	-22
CC(=O)Nc1ccc(-c2csc(NC(=O)c3ccc(C)o3)n2)cc1	38	22	0.5	0.6	52*
Cn1c(Cn2nnc(-c3ccccc3)n2)nnc1SCc1ccccc1Cl	64*	8	1.1	0.4	-10
CC(C)c1ccc(NC(=O)CN(Cc2ccccc2)S(C)(=O)=O)cc1	x	6	x	x	x
CC(=O)Nc1ccc(S(=O)(=O)Nc2ccc(N3CCOCC3)cc2)cc1	40	13	0.1	0.6	90*
CSc1nc(C)cc(OCCNS(=O)(=O)c2cc(C)ccc2C)n1	46	2	0.6	0.5	40
Cc1cc(/C=C(/C#N)c2nc3ccccc3[nH]2)c(C)n1-c1cccc([N+](=O)[O-])c1	81*	11	0.6	0.2	40
O=c1c2ccsc2ncn1Cc1ccccc1F	4	3	0.6	1	42
Cc1nn(C)cc1CNC(=O)COc1ccc(Cl)cc1Cl	x	22	x	x	x
CC(CNC(=O)C(C)(C)C)NC(=O)C(C)(C)C (centres undefined)	x	20	x	x	x
COc1ccc(-n2nc(C(=O)O)c3ccccc3c2=O)cc1	-23	11	1.1	1.2	-10
CN(C)c1ccc(NC(=O)CC(NCc2ccccn2)C(=O)O)cc1 (centres undefined)	x	5	x	x	x
CC(=O)CCc1ccc(OC(=O)c2cccnc2)cc1	x	10	x	x	x
CCOC(=O)C1=C(N)OC2=C(C(=O)CCC2)C1c1cccnc1 (centres undefined)	7	8	0.8	0.9	22
O=S(=O)(CCSc1nc2ccccc2o1)c1nc2ccccc2s1	89*	0	0.2	0.1	82*
